Records with an inconclusive call do not appear. The source made the active and inactive calls. The call rests on the fitted dose curve; in most records, active means well fitted cell-killing curve with a large enough effect; inconclusive means small, poorly fitted or top-dose-only effect; inactive means no such curve, though single readings can be large or run the other way.
On the % scale 0 is the no-effect control and ±100 the full control effect; potency means the concentration at half of the fitted maximal effect.

A short description of the first assay: qHTS of pediatric cancer cell lines to identify multiple opportunities for drug repurposing: Primary screen for Saos-2 cells (AID 1347097). Further: nearly all actives have a fitted effect of over 40% in size. The settings on record: Saos-2 viability, CellTiter-Glo ATP luminescence, 48 h; series mostly up to 46 µM; activity change, negative = cytotoxic: at the top concentration. The method in brief:
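Viability was measured as metabolically active cells after 48 hours of treatment, read by CellTiter-Glo luminescence. Compounds were tested at multiple final concentrations, giving concentration-response curves.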
As for `CCOP(=O)(OCC)C(C)NC(=O)N(CCCl)N=O` (centres undefined), the “activity change, negative = cytotoxic” value is -2.03% (inactive).
For the compound `CC(C)(O)C(=O)Nc1ccc([N+](=O)[O-])c(C(F)(F)F)c1`, the “activity change, negative = cytotoxic” value is -0.419% (inactive).
Still for that read-out and setting: the figure for `Cc1cc(O)ccc1Cl` is 15.4% (inactive); for `O=C1C(I)=CC(=C(c2cc(I)c(O)c(I)c2)c2ccccc2C(=O)O)C=C1I` it is 0.399% (inactive).
Regarding `CCCCCCCCc1ccc(O)cc1`, the Potency is 39 µM (active).
As for `CC(=O)Nc1ccc(OC[C@](C)(O)C(=O)Nc2ccc([N+](=O)[O-])c(C(F)(F)F)c2)cc1`, the “activity change, negative = cytotoxic” value was -16.2% (inactive).
Consider `C=C[C@@H]1CN2CCC1C[C@H]2[C@H](O)c1ccnc2ccccc12` (some centres undefined), for which the Potency is 18.7 µM (active).
In the case of `CCN(CC)C(=O)c1ccc(C2=CC3(CCNCC3)Oc3cccc(O)c32)cc1`, the “activity change, negative = cytotoxic” value is 5.79% (inactive).
Regarding `CC(N[C@H]1C[C@H]1c1ccccc1)c1ccc2c(c1)OCCO2` (some centres undefined), the “activity change, negative = cytotoxic” value is 7.68% (inactive).
In the case of `O=C1C=CC[C@@H]2[C@H]3CCCN4CCC[C@@H](CN12)[C@@H]34`, the “activity change, negative = cytotoxic” value was -1.83% (inactive).
As for `CC=C(C)C(=O)N[C@@H](c1ccccc1)[C@@H](O)C(=O)O[C@H]1C[C@@]2(O)[C@@H](OC(=O)c3ccccc3)[C@@H]3[C@]4(OC(C)=O)CO[C@@H]4C[C@H](O)[C@@]3(C)C(=O)[C@H](OC(C)=O)C(=C1C)C2(C)C`, the Potency was 0.0132 µM (active).
On to `COc1ccc(CC2NCCc3cc(OC)c(OC)cc32)cc1OC` (centres undefined), for which the “activity change, negative = cytotoxic” value is 3.9% (inactive).
`S=C(SSC(=S)N1CCCCC1)N1CCCCC1`: the Potency is 0.0376 µM (active).

A short description of another assay: qHTS of pediatric cancer cell lines to identify multiple opportunities for drug repurposing: Primary screen for SK-N-SH cells (AID 1347098). Further: nearly all actives have a fitted effect of over 65% in size.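 On activity change, negative = cytotoxic: DMSO served as neutral control and bortezomib at 2.3 µM as positive control.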 The settings on record: SK-N-SH viability, CellTiter-Glo luminescence, 48 h; series mostly up to 57 µM; activity change, negative = cytotoxic: at the top concentration. An outline of the steps: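 Cells (500-1,000/well) rested 5 h, then received compounds for 48 h; metabolically active cells were measured by CellTiter-Glo luminescence. Final concentrations spanned up to 46 µM (MIPE, 11-point) or 0.59 nM-46 µM (NPC, 8-point) in primary screens, 11-point in follow-ups.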
For `CCCN1CCO[C@@H]2c3cc(O)ccc3OC[C@@H]21`, the Potency is 21.5 µM (active).
Take `Cc1c(N)nc([C@H](CC(N)=O)NC[C@@H](N)C(N)=O)nc1C(=O)N[C@H](C(=O)N[C@@H](C)[C@H](O)[C@@H](C)C(=O)N[C@@H](C(=O)NCCc1nc(-c2nc(C(=O)NCCC[S+](C)C)cs2)cs1)[C@@H](C)O)C(O[C@H]1O[C@H](CO)[C@H](O)[C@@H](O)[C@@H]1O[C@H]1O[C@H](CO)[C@@H](O)[C@H](OC(N)=O)[C@H]1O)c1cnc[nH]1` (some centres undefined): the “activity change, negative = cytotoxic” value is -7.82% (inactive).
On the same count and under the same terms, then `CC(C)[C@H]1C(=O)N[C@H](CO)Cc2c[nH]c3cccc(c23)N1C`, with 37.8% (inactive); and `C#C[C@]1(O)C=C[C@@H]2[C@@H]3CCC4=CC(=O)CC[C@@H]4[C@H]3CC[C@@]21CC`, with 2.62% (inactive).
On to `O=C(NCC1CCOCC1)c1cnc(Nc2ccc(Cl)cc2Cl)nc1C(F)(F)F`, for which the Potency is 6.07 µM (active).
On to `C[C@@H]1CC[C@H]2[C@@H](C)C(=O)O[C@@H]3O[C@@]4(C)CC[C@H]1[C@]32OO4`, for which the “activity change, negative = cytotoxic” value is -13.5% (inactive).
Still for that read-out and setting: the figure for `CCCCOC(=O)c1ccccc1C(=O)OCc1ccccc1` is -15.7% [at 115 µM] (inactive); for `Oc1ccc2c3c1O[C@H]1c4[nH]c5c(c4C[C@@]4(O)[C@@H](C2)N(CC2CC2)CC[C@]314)C[C@@]1(O)[C@H]2Cc3ccc(O)c4c3[C@@]1(CCN2CC1CC1)[C@H]5O4` it is 10.6% (inactive).
Same read-out and setting: then `CC[C@H]1C=CC=CC[C@@H](C)[C@H](O)[C@@](C)(O)C(=O)[C@@H](C)[C@H](O)[C@@H](C)C(=O)[C@@H](C)[C@H](O)[C@@H](C)C=CC(=O)O[C@@H]2[C@@H](C)[C@H](CC1)O[C@]1(CC[C@H](C)[C@H](C[C@@H](C)O)O1)[C@H]2C`, with 3.85% (inactive); and `CCCCCCCCCC(CC)c1ccc(S(=O)(=O)O)cc1` (centres undefined), with -19.2% [at 115 µM] (inactive).
The same measure, in the same setting: the figure for `CCC(=O)O[C@@H]1C=C2CCC3C(CCC4(C)C3CC[C@@H]4OC(=O)CC)C2CC1` (some centres undefined) is -9.81% (inactive).
On to `CCCCCC[C@H]1C(=O)O[C@H](C)[C@H](NC(=O)c2cccc(NC=O)c2O)C(=O)O[C@@H](C)[C@@H]1OC(=O)CC(C)C`, for which the “activity change, negative = cytotoxic” value is -2.69% (inactive).
Still for that read-out and setting: the figure for `CCOP(=O)(OCC)C(C)NC(=O)N(CCCl)N=O` (centres undefined) is 8.72% (inactive).
Consider `CC1(N2CCC(n3c([C@@H]4CCCNC4)nc4ccccc43)CC2)CCCCCCC1`, for which the Potency is 30.4 µM (active).
The same measure, in the same setting: then `CC(C)(O)C(=O)Nc1ccc([N+](=O)[O-])c(C(F)(F)F)c1`, with 24.1 µM (active).
In the case of `Cc1cc(O)ccc1Cl`, the “activity change, negative = cytotoxic” value was -5.82% (inactive).
The same measure, in the same setting: then `C#CC1(O)CCC2C3CCC4=CC(=O)CCC4(C)C3CCC21C` (centres undefined), with 6.81% (inactive); and `O=C1C(I)=CC(=C(c2cc(I)c(O)c(I)c2)c2ccccc2C(=O)O)C=C1I`, with 20.3% (inactive).
Same read-out and setting: then `CC(=O)Nc1ccc(OC[C@](C)(O)C(=O)Nc2ccc([N+](=O)[O-])c(C(F)(F)F)c2)cc1`, with -20.4% (inactive); and `CCN(CC)C(=O)c1ccc(C2=CC3(CCNCC3)Oc3cccc(O)c32)cc1`, with 4.2% (inactive); and `COc1ccc(CC2NCCc3cc(OC)c(OC)cc32)cc1OC` (centres undefined), with 5.03% (inactive).

Source of the values: PubChem BioAssay (NCATS).
